These compounds were tested on ULK2. Conditions: concentration: 1 μM, replicates: in singlicate; n = 1.
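Also: KINOMEscan kinase panel screen.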

SMILES	%Inh [%]
COC(=O)Nc1nc2cc(Oc3ccc(NC(=O)Nc4cc(F)ccc4F)cc3)ccc2[nH]1.Cl [GW701424]	0
O=c1cc(N2CCOCC2)nc2n(Cc3cccc(Cl)c3Cl)c(C3CC3)nn12 [GSK2358994]	10
Nc1nccc(-c2c(-c3ccc(F)cc3)ncn2C2CCN(CC(F)(F)F)CC2)n1 [SB-236560]	30
O=C(Nc1cccc(-c2nn3ncccc3c2-c2ccnc(Nc3cccc(C(F)(F)F)c3)n2)c1)c1c(F)cccc1F [GSK299495]	0
CSc1ccc(-c2cc3ncnc(SCC(=O)O)c3s2)cc1	8
Cn1ccc2ncnc(Oc3ccc(NC(=O)Nc4ccncc4)c(Cl)c3)c21	10
O=c1cc(N2CCOCC2)nc2n(Cc3cccc4ccccc34)ccn12 [GSK2333389]	7
CCc1nc(-c2cccc(C)c2)c(-c2ccnc(NCc3ccccc3)c2)s1	8
CC(C)(C)n1cnc2c(N)ncnc21 [SKF-97359]	0
COc1ccc(CNC(=O)NC2CCN(c3ccnc(Nc4ccc(OC)cc4)n3)C2)cc1 (centres unmarked) [GSK1379727]	0
Fc1ccc(-c2ncn(CCCN3CCOCC3)c2-c2ccccn2)cc1 [SB-211742]	0
O=c1cc(N2CCOCC2)nc2n(Cc3cccc(F)c3)ccn12 [GSK2297430]	0
COc1cc(Nc2nccc(N3CCC(NC(=O)c4cccc(NC(C)=O)c4)C3)n2)cc(OC)c1OC (centres unmarked) [GSK1379754]	0
Cc1cccc(Cn2ccn3c(=O)cc(N4CCOCC4)nc23)c1 [GSK2297542]	0

— publication PMC5540273 (PLoS ONE, 2017)
